According to PubChem BioAssay (NCI):
This is part of a sample that, as a whole, favours compounds with a hit. Of some 83,000 tested, about 20% had one in any assay.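 Cell lines were cultured in 96-well plates, exposed to a single compound concentration, and assessed for percent growth 48 hours later.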 Active and inactive are the calls of the source. The calls were made as follows: active = growth percent below 10; inactive = the rest.

Tests used:
Assay in all cases: NCI-60 one-dose screen, 48 h (100 = growth as untreated, 0 = no growth, -100 = all killed)
Conditions in all cases: 10 µM unless noted
SK-MEL-2 melanoma = test system: SK-MEL-2 melanoma
EKVX NSCLC = test system: EKVX NSCLC
SN12C renal = test system: SN12C renal
UO-31 renal = test system: UO-31 renal
TK-10 renal = test system: TK-10 renal
ACHN renal = test system: ACHN renal
CAKI-1 renal = test system: CAKI-1 renal
A498 renal = test system: A498 renal
CCRF-CEM leukemia = test system: CCRF-CEM leukemia
MOLT-4 leukemia = test system: MOLT-4 leukemia

Measured: growth

O=C(Nc1ccc(Oc2ccc(F)cc2)c(Cl)c1)c1cccnc1
inactive: SK-MEL-2 melanoma 91.3% | EKVX NSCLC 81.9% | SN12C renal 95.8% | UO-31 renal 80.9% | TK-10 renal 97.7% | ACHN renal 99.5% | CAKI-1 renal 86.9% | A498 renal 70.8% | CCRF-CEM leukemia 101% | MOLT-4 leukemia 105%

CC1(C)CC(=O)C(c2c(-c3ccccc3)[nH]c3[nH]c(=S)[nH]c(=O)c23)=C(O)C1
inactive: SK-MEL-2 melanoma 94.7% | EKVX NSCLC 89.8% | SN12C renal 99% | UO-31 renal 90.9% | TK-10 renal 107% | ACHN renal 97.3% | A498 renal 100% | CCRF-CEM leukemia 92%

COc1ccc(C2Nc3ccccc3-n3cccc32)cc1 (stereo not drawn)
inactive: SK-MEL-2 melanoma 92.7% | EKVX NSCLC 68.8% | SN12C renal 97.4% | UO-31 renal 58.3% | TK-10 renal 100% | ACHN renal 88% | CAKI-1 renal 89% | A498 renal 93.2% | CCRF-CEM leukemia 104% | MOLT-4 leukemia 120%

CCCCCCCCSC1=CC(=O)C(OC)=C(OC)C1=O
inactive: SK-MEL-2 melanoma 26.3% | EKVX NSCLC 43.8% | SN12C renal 10.7% | A498 renal 65.5%
active: UO-31 renal -92.7% | TK-10 renal -99.3% | ACHN renal -77.8% | CAKI-1 renal -45.6% | CCRF-CEM leukemia -15.8% | MOLT-4 leukemia -5.17%

CN(CC(=O)N(Cc1ccc(C2CCCCC2)cc1)c1ccc(C(=O)NO)cc1)S(=O)(=O)c1c(F)c(F)c(F)c(F)c1F
inactive: SK-MEL-2 melanoma 81.2% | EKVX NSCLC 106% | SN12C renal 86.1% | UO-31 renal 69.1% | TK-10 renal 87.4% | ACHN renal 79.6% | CAKI-1 renal 87.4% | A498 renal 95.7% | CCRF-CEM leukemia 41.9% | MOLT-4 leukemia 39.2%

C/C=C/C(N)=O
inactive: SK-MEL-2 melanoma 119% | EKVX NSCLC 95.9% | SN12C renal 106% | UO-31 renal 91.7% | TK-10 renal 105% | ACHN renal 96.8% | A498 renal 108% | CCRF-CEM leukemia 35.6% | MOLT-4 leukemia 96.2%

CC(=O)/C(=C/c1cccc(Cl)c1)C(=O)c1ccccc1
inactive: SK-MEL-2 melanoma 94.9% | EKVX NSCLC 98.6% | SN12C renal 100% | UO-31 renal 72.1% | TK-10 renal 96.6% | ACHN renal 88.6% | A498 renal 119% | CCRF-CEM leukemia 40.2%

CCC(c1ccc(O)cc1)C(CC)c1ccc(O)c(F)c1 (stereo not drawn)
inactive: SK-MEL-2 melanoma 75.1% | EKVX NSCLC 84.2% | SN12C renal 88.2% | UO-31 renal 55.4% | TK-10 renal 96.6% | ACHN renal 90.5% | CAKI-1 renal 89.2% | A498 renal 107% | MOLT-4 leukemia 54.9%

CC1=CC(=O)CC(C)(C)[C@@]1(O)/C=C/[C@@H](C)O
inactive: SK-MEL-2 melanoma 112% | EKVX NSCLC 91.6% | SN12C renal 105% | UO-31 renal 95.3% | TK-10 renal 108% | ACHN renal 109% | CAKI-1 renal 97.2% | A498 renal 94.1% | CCRF-CEM leukemia 104% | MOLT-4 leukemia 108%

Oc1c(Cl)cc(Cl)cc1CNc1nccnn1
inactive: SK-MEL-2 melanoma 115% | EKVX NSCLC 94.4% | SN12C renal 90.4% | UO-31 renal 93.5% | TK-10 renal 113% | ACHN renal 99.8% | CAKI-1 renal 89.6% | A498 renal 88.7% | CCRF-CEM leukemia 111% | MOLT-4 leukemia 101%

O=C(/C=C/c1ccc(Cl)cc1)c1ccc(O)c(CN2CCN(c3cc4c(cc3F)c(=O)c(C(=O)O)cn4C3CC3)CC2)c1
inactive: SK-MEL-2 melanoma 68.6% | EKVX NSCLC 62.4% | SN12C renal 26.8% | UO-31 renal 33.4% | TK-10 renal 73.8% | ACHN renal 32.5% | CAKI-1 renal 45.5% | A498 renal 39.9% | CCRF-CEM leukemia 43.9% | MOLT-4 leukemia 66%

Cc1ccc2c(c1)C(=O)/C(=C/c1ccc(OCC(=O)c3ccccc3)cc1)O2
inactive: SK-MEL-2 melanoma 77.8% | EKVX NSCLC 90.2% | SN12C renal 98.6% | UO-31 renal 85.5% | TK-10 renal 127% | ACHN renal 100% | CAKI-1 renal 103% | A498 renal 98.3% | CCRF-CEM leukemia 151% | MOLT-4 leukemia 33.2%

CC1(C)CC(C(=O)OCCCCCCCCCCC[P+](c2ccccc2)(c2ccccc2)c2ccccc2)C(C)(C)N1O (stereo not drawn)
active: SK-MEL-2 melanoma -45.8% | EKVX NSCLC -32.6% | SN12C renal -36% | UO-31 renal -74.4% | TK-10 renal -72.1% | CAKI-1 renal -57.9% | A498 renal -94.8% | CCRF-CEM leukemia -32.8% | MOLT-4 leukemia -56.9%
inactive: ACHN renal 109%

C=C1CCC2C3(C)COC(C)(C)OC3CCC2(C)C1C/C=C1/C(=O)OCC1OC(C)=O (stereo not drawn)
active: MOLT-4 leukemia -16.8%
inactive: SK-MEL-2 melanoma 49.2% | EKVX NSCLC 53.5% | SN12C renal 33% | UO-31 renal 64.6% | TK-10 renal 68.7% | ACHN renal 24.3% | CAKI-1 renal 19.3% | A498 renal 116%

COc1cc(C(=O)/C=C/c2c(C)n([O-])c3ccc(C)cc3[n+]2=O)cc(OC)c1OC
active: UO-31 renal -27.3% | ACHN renal -40.9% | CAKI-1 renal 6.71% | MOLT-4 leukemia -30.2%
inactive: SK-MEL-2 melanoma 84.3% | EKVX NSCLC 50.8% | SN12C renal 60% | TK-10 renal 26.6% | A498 renal 95.3%

COc1ccc(CN2C(=O)/C(=C\c3cc(OC)c(OC)c(OC)c3)c3cc(OC)ccc32)cc1
inactive: EKVX NSCLC 13.5% | SN12C renal 18% | TK-10 renal 11.2% | A498 renal 38.6%
active: SK-MEL-2 melanoma -13.4% | UO-31 renal 6.01% | ACHN renal -60.5% | CAKI-1 renal -2.31% | MOLT-4 leukemia -24.7%

NS(=O)(=O)N(c1cc(C(F)(F)F)cc(C(F)(F)F)c1)C1CCN(Cc2ccc(F)cc2)CC1
inactive: SK-MEL-2 melanoma 74.2% | EKVX NSCLC 72.2% | SN12C renal 42.2% | UO-31 renal 35.6% | TK-10 renal 81.4% | ACHN renal 75.2% | CAKI-1 renal 62.5% | A498 renal 76.3% | CCRF-CEM leukemia 64% | MOLT-4 leukemia 39%

CCN(CC)C12CCCCC1(C)C(C#N)(C#N)C(C#N)=C(N)O2 (stereo not drawn)
inactive: SK-MEL-2 melanoma 112% | EKVX NSCLC 89.3% | SN12C renal 97.5% | UO-31 renal 82.7% | TK-10 renal 93.2% | ACHN renal 106% | CAKI-1 renal 91.8% | A498 renal 122% | MOLT-4 leukemia 108%

Cc1ccc2c(c1)C(=O)c1c-2c(OCCCN(C)C)nc2ccccc12
active: UO-31 renal 3.12% | ACHN renal -6.51% | MOLT-4 leukemia -10.5%
inactive: SK-MEL-2 melanoma 44.7% | EKVX NSCLC 28.4% | SN12C renal 19.4% | TK-10 renal 37.2% | CAKI-1 renal 24.2% | A498 renal 33.3% | CCRF-CEM leukemia 19.3%

C=C1C(=O)O[C@H]2[C@H]1CC/C(Cn1cc(Cn3ccc4ccccc43)nn1)=C\CC[C@@]1(C)O[C@@H]21
inactive: SK-MEL-2 melanoma 61.5% | EKVX NSCLC 58.6% | SN12C renal 39.8% | TK-10 renal 16.8% | CAKI-1 renal 18.3% | A498 renal 74.3%
active: UO-31 renal -77.2% | ACHN renal -52.9% | CCRF-CEM leukemia -18.6% | MOLT-4 leukemia -8.31%

O=C1NC(=O)C(CC(=O)n2c(-c3ccccc3)nc3ccccc32)C(=O)N1
inactive: SK-MEL-2 melanoma 101% | EKVX NSCLC 93.6% | SN12C renal 99.5% | UO-31 renal 79.6% | TK-10 renal 116% | ACHN renal 101% | CAKI-1 renal 90.5% | A498 renal 63.6% | CCRF-CEM leukemia 104% | MOLT-4 leukemia 108%

COc1ccc(-c2csc(NC(=O)CN3CCN(c4cc5c(cc4F)c(=O)c(C(=O)O)cn5C4CC4)CC3)n2)cc1
active: SK-MEL-2 melanoma -11.5% | SN12C renal 4.18% | A498 renal -10.1%
inactive: EKVX NSCLC 26.2% | UO-31 renal 21% | TK-10 renal 18% | ACHN renal 11.8% | CAKI-1 renal 21.3% | CCRF-CEM leukemia 22.2% | MOLT-4 leukemia 24.2%

C=C1CCC2C3(C)COC(c4ccc(OC)cc4Br)OC3CCC2(C)C1/C=C/C1=CCOC1=O (stereo not drawn)
inactive: SK-MEL-2 melanoma 81.2% | EKVX NSCLC 44.2% | SN12C renal 79.8% | UO-31 renal 54.2% | TK-10 renal 83.9% | ACHN renal 81.1% | CAKI-1 renal 74.3% | A498 renal 72.2% | MOLT-4 leukemia 55.7%

CCCCCC(=O)Oc1ccc(/C(=C(\C)c2ccccc2)c2ccc(OCCN(CC)CC)cc2)cc1
inactive: SK-MEL-2 melanoma 87.6% | EKVX NSCLC 92.5% | SN12C renal 79.8% | UO-31 renal 48.4% | TK-10 renal 74.6% | ACHN renal 87.9% | CAKI-1 renal 99.7% | A498 renal 84.8% | CCRF-CEM leukemia 63.9% | MOLT-4 leukemia 46.1%

O=C(COc1cccc(/C=C2/Oc3ccccc3C2=O)c1)Nc1nccs1
active: SK-MEL-2 melanoma -32.2% | UO-31 renal -53.2%
inactive: EKVX NSCLC 74.7% | SN12C renal 70.3% | TK-10 renal 83.7% | ACHN renal 112% | CAKI-1 renal 37% | A498 renal 93.9% | MOLT-4 leukemia 28.4%

CC(=O)CC(C)(C)c1ccc(Cl)cc1
inactive: SK-MEL-2 melanoma 108% | EKVX NSCLC 101% | SN12C renal 97.7% | UO-31 renal 85.5% | TK-10 renal 114% | ACHN renal 102% | CAKI-1 renal 90.2% | A498 renal 108% | CCRF-CEM leukemia 101% | MOLT-4 leukemia 100%

O=C1c2cccnc2C(=O)c2c1c(C(=O)OCCN1CCCCC1)c1ccccn21
active: SK-MEL-2 melanoma -45.4% | EKVX NSCLC 4.44% | SN12C renal -68.8% | UO-31 renal -12.7% | TK-10 renal -14.3% | ACHN renal -66% | CAKI-1 renal 2.16% | CCRF-CEM leukemia -8.77% | MOLT-4 leukemia -19.1%
inactive: A498 renal 47.3%

COc1ccc(C(=O)/C=C/c2c[n+](=O)c3ccc(F)cc3n2[O-])cc1
inactive: SK-MEL-2 melanoma 112% | EKVX NSCLC 92% | SN12C renal 96.2% | UO-31 renal 87.8% | TK-10 renal 106% | ACHN renal 102% | CAKI-1 renal 95.2% | A498 renal 109% | CCRF-CEM leukemia 95.9% | MOLT-4 leukemia 107%
